Test results from article PMC8384837, “Expanding the binding specificity for RNA recognition by a PUF domain”.

Molecular target: PUM1 PUF domain R5-ERL (Homo sapiens, UniProt Q14671 828-1176, C1007E;Q1011L)
Assay: yeast three-hybrid, YBZ-1, SC-Leu-His + 0.5 mM 3-AT, 4 days
Conditions: tags: N-Gal4 AD-HA kept; label: inside an RPR1-promoter hybrid RNA with tandem MS2 sites; ssRNA
In short: (§1)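 The interaction score is the log change in variant frequency from input to selection. Scores were computed in log2 with a pseudocount of 1 for absent variants, using Illumina sequencing of PCR-amplified repeat regions. The input came from four days on SC-Leu and the selection from four days on SC-Leu-His + 0.5 mM 3-AT. The cells were strain YBZ-1 (LexA–MS2 coat fusion, HIS3 reporter) co-expressing Pumilio-1 PUF domain libraries and matching RNA elements from a centromeric plasmid.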

Row | Sequence | binding signal
1 | GGCUAGAACUAGUGGAUCCCCCGGCGCCCGGCGGCUCGAGCCCGGGUAAGUGUCAAUAGUCUGCAUGCCGCCGGGCGCCAUGCCUGCAGGUCGACUCUAGAAAACAUG | 3.87 log2 enrichment (interaction score)
2 | GGCUAGAACUAGUGGAUCCCCCGGCGCCCGGCGGCUCGAGCCCGGGUAAGUGUAAAUAGUCUGCAUGCCGCCGGGCGCCAUGCCUGCAGGUCGACUCUAGAAAACAUG | 5.49 log2 enrichment (interaction score)
3 | GGCUAGAACUAGUGGAUCCCCCGGCGCCCGGCGGCUCGAGCCCGGGUAAGUGUGAAUAGUCUGCAUGCCGCCGGGCGCCAUGCCUGCAGGUCGACUCUAGAAAACAUG | 1.92 log2 enrichment (interaction score)

Molecular target: PUM1 PUF domain R4-PWV (Homo sapiens, UniProt Q14671 828-1176, N971P;H972W;Q975V)
Assay: as above
Conditions: tags: N-Gal4 AD-HA kept; label: inside an RPR1-promoter hybrid RNA with tandem MS2 sites; ssRNA
In short: as §1

Row | Sequence | binding signal
4 | GGCUAGAACUAGUGGAUCCCCCGGCGCCCGGCGGCUCGAGCCCGGGUAAGUGUAAAUAGUCUGCAUGCCGCCGGGCGCCAUGCCUGCAGGUCGACUCUAGAAAACAUG | 6 log2 enrichment (interaction score)
5 | GGCUAGAACUAGUGGAUCCCCCGGCGCCCGGCGGCUCGAGCCCGGGUAAGUGUACAUAGUCUGCAUGCCGCCGGGCGCCAUGCCUGCAGGUCGACUCUAGAAAACAUG | 5.39 log2 enrichment (interaction score)
6 | GGCUAGAACUAGUGGAUCCCCCGGCGCCCGGCGGCUCGAGCCCGGGUAAGUGUAUAUAGUCUGCAUGCCGCCGGGCGCCAUGCCUGCAGGUCGACUCUAGAAAACAUG | 6.68 log2 enrichment (interaction score)

Molecular target: PUM1 PUF domain R4-APG (Homo sapiens, UniProt Q14671 828-1176, N971A;H972P;Q975G)
Assay: as above
Conditions: tags: N-Gal4 AD-HA kept; label: inside an RPR1-promoter hybrid RNA with tandem MS2 sites; ssRNA
In short: as §1

Row | Sequence | binding signal
7 | GGCUAGAACUAGUGGAUCCCCCGGCGCCCGGCGGCUCGAGCCCGGGUAAGUGUAAAUAGUCUGCAUGCCGCCGGGCGCCAUGCCUGCAGGUCGACUCUAGAAAACAUG | 4.82 log2 enrichment (interaction score)
8 | GGCUAGAACUAGUGGAUCCCCCGGCGCCCGGCGGCUCGAGCCCGGGUAAGUGUACAUAGUCUGCAUGCCGCCGGGCGCCAUGCCUGCAGGUCGACUCUAGAAAACAUG | 0.78 log2 enrichment (interaction score)
9 | GGCUAGAACUAGUGGAUCCCCCGGCGCCCGGCGGCUCGAGCCCGGGUAAGUGUAUAUAGUCUGCAUGCCGCCGGGCGCCAUGCCUGCAGGUCGACUCUAGAAAACAUG | 4.91 log2 enrichment (interaction score)
